# An excerpt weighted towards active compounds, which were near 3.1% of everything screened.
# MEKK2 mut-MEK5 – MEK5 binding signal on mutant MEKK2 PB1, primary screen, biochemical, multiplex bead flow cytometry, Alexa488-MEK5; Alexa488-MEK5 binding to MEKK2 mutant; percent response, % at 10 µM; 290,000 tested, 0.35% active; AID 1530, 2009; in the data active = percent response above about 24%, passing the limit was not always enough
# PREPL inhibitor – PREPL enzyme inhibitors, primary screen, biochemical, fluorescence polarization. Prolyl endopeptidase-like (Homo sapiens), Q4J6C6. recombinant PREPL, fluorescence polarization activity-based probe. inhibition, % at 5.96 µM. 320,000 tested, 0.68% active. AID 2751, 2010; in the data active = inhibition above about 43%;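 also: 0% = enzyme with DMSO and 100% = wells lacking enzyme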
# MEKK2wt PB1 HTS – modulators of MEK5 binding to wildtype MEKK2, primary screen, biochemical, multiplex bead flow cytometry, Alexa488-MEK5; Mitogen-activated protein kinase kinase kinase 2 (Homo sapiens), Q9Y2U5; Alexa488-MEK5 binding to MEKK2 WT; actives lie on both sides; binding response (% of control), % at 10 µM; 290,000 tested, 1.1% active; AID 1531, 2009; in the data active = binding response below about 67% or above about 130%
# UBC13 polyUb – UBC13 polyubiquitin chain formation inhibitors, primary screen, biochemical, TR-FRET, uHTS; 330,000 tested, 0.47% active; inhibition, % at 20 µM; Ubiquitin-conjugating enzyme E2 N (Homo sapiens), P61088; in the data active = inhibition above about 45%, passing the limit was not always enough
# ATG4B inhibitor – ATG4B protease inhibitors, primary screen, biochemical, fluorescence, uHTS; Cysteine protease ATG4B (Homo sapiens), Q9Y4P1; AID 504462, 2011; ATG4B cleavage of LC3-PLA2, NBD-HPC fluorescence, 1 h; inhibition, % at 8.33 µM; 340,000 tested, 0.51% active; in the data active = inhibition above about 40%
# Target sequence (Q9Y4P1 whole entry, looked up): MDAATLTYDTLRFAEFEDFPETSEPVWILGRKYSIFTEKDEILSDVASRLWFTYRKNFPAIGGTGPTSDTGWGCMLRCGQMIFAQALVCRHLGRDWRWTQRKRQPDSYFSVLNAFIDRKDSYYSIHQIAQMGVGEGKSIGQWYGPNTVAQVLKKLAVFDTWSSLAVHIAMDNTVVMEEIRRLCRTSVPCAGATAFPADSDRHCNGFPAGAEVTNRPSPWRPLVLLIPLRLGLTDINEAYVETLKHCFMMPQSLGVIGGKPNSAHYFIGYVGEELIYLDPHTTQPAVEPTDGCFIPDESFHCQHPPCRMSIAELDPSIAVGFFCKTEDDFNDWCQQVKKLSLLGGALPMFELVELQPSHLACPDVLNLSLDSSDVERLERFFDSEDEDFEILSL
# MEKK3 PB1 HTS – modulators of MEKK3-MEK5 PB1 binding, primary screen, biochemical, wildtype MEKK3, multiplex bead flow cytometry, Alexa488-MEK5. Mitogen-activated protein kinase kinase kinase 3 (Homo sapiens), Q99759. binding response (% of control), % at 10 µM. 290,000 tested, 1.4% active. AID 1529, 2009. bead-based flow cytometry, Alexa488-MEK5 binding to MEKK3; actives lie on both sides; 0 = blocked by unlabeled MEK5, 100 = vehicle;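 active = binding response more than 3 SD above or below the average of its plate-row segment, actives on both sides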;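 also: Alexa488 bead fluorescence after subtracting the streptavidin-only scavenger bead signal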
# MEKK2wt confirm – modulators of MEK5 binding to wildtype MEKK2, confirmation, biochemical, single concentration, multiplex bead flow cytometry; shares compounds with MEKK3 PB1 HTS; Alexa488-MEK5 binding to MEKK2 WT; actives lie on both sides; binding response (% of control), % at 10 µM; 5,900 tested, 2.4% active; AID 1892, 2009; in the data active = binding response below about 16% or above about 210%; inactive = in between
# MEKK2mut confirm – mutant MEKK2 PB1-MEK5 binding signal retest – biochemical, single concentration, multiplex bead flow cytometry, confirmation. shares compounds with MEKK3 PB1 HTS. percent response, % at 10 µM. Alexa488-MEK5 binding to MEKK2 mutant. 5,900 tested, 2% active; in the data active = percent response mostly above about 71%, no sharp cut-off; inactive = mostly below about 38%;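 also: higher means compound restores mutant binding toward wildtype level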
# MEKK3 confirm – MEKK3 wild-type PB1 binding to MEK5, inhibitors, confirmation, biochemical, bead multiplex flow cytometry, single concentration, wildtype; shares compounds with MEKK3 PB1 HTS; Alexa488-MEK5 binding to MEKK3; stronger effect = lower value; binding response (% of control), % at 10 µM; 5,900 tested, 1.8% active;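 active = binding response below 72% of control, or above a set upper limit, though filed actives all read lower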;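 also: 100% = DMSO only wells and 0% = binding blocked by excess unlabeled MEK5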
# * hit, by the source's call; nt = no result shown; [ ] = another dose, or the depositor's remark.
SMILES,MEKK2 mut-MEK5,PREPL inhibitor,MEKK2wt PB1 HTS,UBC13 polyUb,ATG4B inhibitor,MEKK3 PB1 HTS,MEKK2wt confirm,MEKK2mut confirm,MEKK3 confirm
CCN(CC)c1nc(N)c([N+](=O)[O-])c(NCCO)n1,1,-2,115,-7,-7,134*,82,-7,97
CCOC(=O)C1CCN(S(=O)(=O)c2ccc(-n3cnnn3)c(C)c2)CC1,-11,-2,86,40,-5,79*[inhibitor],101,-3,102
CCOC(=O)c1ccc(NC(=O)CN2C(=O)CSCC2=O)cc1,0,13,103,-2,3,132*,96,-2,93
COc1ccc(/C(C)=N/NC(=O)c2cc(-c3cccnc3)nc3ccccc23)cc1,0,12,110,-7,-14,147*,129,27,121
NC(=O)C1CCN(C(=O)c2cc3c(s2)CCCCC3)CC1,nt,4,nt,2,16,nt,nt,nt,nt
CCOC(=O)c1c(C)[nH]c(O)c1C=Nc1ccc(C(F)(F)F)cc1,6,5,119,-12,-12,132*,98,-1,100
COc1ccc([N+](=O)[O-])cc1NC(=O)CSc1ccc2ccccc2c1,0,9,108,-16,-19,148*,104,-2,103
Nc1cccc2nsnc12,2,2,103,-37,-2,99,nt,nt,nt
O=C(CSc1ccc2nnc(CCNC(=O)c3ccccc3)n2n1)NCc1ccc(F)cc1,0,8,98,-5,-2,98,nt,nt,nt
COc1ccc(NC(=O)CC(C(=O)O)C(C)c2ccccc2)cc1 (stereo not given),29*,nt,160*,3,-2,108,103,-3,101
C#CCOCCOCCOCCNc1nc(N2CCN(C(=O)C([C@@H](C)CC)n3cc(C(N)CC(C)C)nn3)CC2)nc(N2CCN(C(=O)[C@H](CCC(=O)O)n3cc(C(N)CC(C)C)nn3)CC2)n1 (stereo not given in full),6,3,101,14,-1,101,nt,nt,nt
Cc1cccc(C2c3[nH]c4ccccc4c3CCN2Cc2cccn2-c2ncccn2)c1 (stereo not given),30,-8,149*,8,4,110,109,5,102
C=C(C)CSc1nc2sc3c(c2c(=O)n1-c1ccccc1)CCN(C)C3,9,28,111,1,1,106,nt,nt,nt
CCN1C[C@@H]2[C@@H]3C(=O)N(Cc4ccccc4)C(=O)[C@@H]3[C@](Cc3ccccc3)(C1=O)N2C(=O)c1ccc(Br)cc1,nt,nt,nt,nt,-16,nt,nt,nt,nt
Cc1ccc2cc(CN(Cc3ccco3)C(=O)NC3CCCCC3)c(=O)[nH]c2c1C,1,10,78,-8,3,64*[inhibitor],118,10,108
COc1ccccc1NC1=NCC(=O)N1Cc1ccccc1,47*,-1,58,-10,-10,58,102,0,100
Cc1oc(-c2ccc(Cl)cc2)nc1CN1CCC(C(=O)NCc2cccs2)CC1,6,8,126,0,-12,116,nt,nt,nt
COc1ccc(N2CSC3=C(C#N)C(c4cccs4)CC(=O)N3C2)cc1 (stereo not given),0,11,93,-23,-4,103,nt,nt,nt
CC(C)N(Cc1ccccc1)C(=O)COC(=O)c1cc(S(=O)(=O)N(C)C)ccc1N1CCCC1,nt,4,nt,9,-3,nt,nt,nt,nt
